The campaign covered roughly 16,000 compounds. About 4,000 (25%) were called active. About 26% were inconclusive and are not listed. Only a sample is shown. Unmarked numbers belong to inactive results. Calls come from the whole dose curve; as a rule, active = well fitted curve in the direction sought with a large enough effect; inconclusive = small, poorly fitted or top-dose-only effect, or effect the other way; inactive = no such curve, though single readings can be large or run the other way.
% is set by controls: 0 for no effect and ±100 for the full control effect.

Cytochrome P450 2C9 (Homo sapiens), sequence (P11712 whole entry, looked up): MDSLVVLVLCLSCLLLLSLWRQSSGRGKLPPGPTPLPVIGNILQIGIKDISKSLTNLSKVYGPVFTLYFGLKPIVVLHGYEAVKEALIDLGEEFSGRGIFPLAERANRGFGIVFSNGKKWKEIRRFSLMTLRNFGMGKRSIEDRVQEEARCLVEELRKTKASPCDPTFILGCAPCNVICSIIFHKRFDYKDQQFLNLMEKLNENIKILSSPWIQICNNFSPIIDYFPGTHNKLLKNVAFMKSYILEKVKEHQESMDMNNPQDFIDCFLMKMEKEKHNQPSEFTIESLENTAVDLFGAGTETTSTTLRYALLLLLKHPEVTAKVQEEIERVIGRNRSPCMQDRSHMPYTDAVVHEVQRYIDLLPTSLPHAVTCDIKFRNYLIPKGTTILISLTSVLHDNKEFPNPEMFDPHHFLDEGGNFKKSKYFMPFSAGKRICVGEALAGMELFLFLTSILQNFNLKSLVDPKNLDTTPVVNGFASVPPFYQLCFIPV

The assay has as its target Cytochrome P450 2C9 (Homo sapiens) (UniProt P11712). As to the kind of experiment: Cytochrome panel assay with activity outcomes. Particulars: recombinant CYP, pro-luciferin dealkylation, luminescence, p450-cyp2c9; series mostly up to 57.1 µM; activity, negative = inhibition: at the top concentration.
Regarding `O=c1c[n+](CCCC[n+]2cc(=O)o[nH]2)[nH]o1`, the activity, negative = inhibition is 10.6% [at 11.4 µM]. On the same count and under the same terms, to `O=C(Nc1nc2ccccc2n1CCN1CCCCC1)C1CCCCC1` belongs -20.2%. By AC50 is commonly meant the concentration at which the activity in the assay is half-maximal. For the compound `CN(C)c1ccccc1CN1CCCN(Cc2ccccc2N(C)C)C1c1ccncc1`, the activity, negative = inhibition is -12% [at 11.4 µM]. `CC(C)Nc1cc(C(F)(F)F)nc(-c2ccccn2)n1`: the “activity, negative = inhibition” value is -18.4%. Consider `CN1CCN(S(=O)(=O)c2cc([N+](=O)[O-])ccc2N2CCCCCC2)CC1`, for which the “activity, negative = inhibition” value is -19.8%. The same measure, in the same setting: next, `c1csc(CNc2nc(-c3ccoc3)nc3ccccc23)c1`: -11.2% [at 2.29 µM]. Same read-out and setting: next, `CN(CC(=O)O/N=C(\N)c1ccccn1)S(=O)(=O)c1ccccc1`: 26.3%. As to `CC(C)NC(=O)N1CCC2(CC1)CCN(C(=O)c1ccncc1)CC2`, the “activity, negative = inhibition” value is -8.98%.

As to `CCCCCN1CC(O)=C(c2nc(-c3ccc(Cl)cc3)cs2)C1=N`, the AC50 was 0.631 µM (active). As for `Cc1nnc(-c2cnn(-c3ccccc3)c2N)n1Cc1ccncc1`, the AC50 is 14.1 µM (active). Consider `CCCn1c(-c2cccs2)nc2nc3ccccc3nc21`, for which the AC50 was 10 µM (active). On to `C=CCSC1=Nc2sccc2C2=NC(=O)CN12`, for which the “activity, negative = inhibition” value was -5.09%. As for `CC(=O)NCCNc1ncnc2ccc(-c3ccc4c(c3)OCO4)cc12`, the activity, negative = inhibition is 5.09% [at 2.29 µM]. Turning to `C=CC[C@@H]1C=C[C@H](O/N=C(\C)CCN2CCCc3nc(C)c(C)cc32)[C@H](CO)O1`, the activity, negative = inhibition was 3.93% [at 11.4 µM]. On to `Cc1ccc(CNC(=O)Cn2cncn2)cc1`, for which the “activity, negative = inhibition” value was -26.5%. Still for that read-out and setting: to `CO[C@H]1COC(=O)[C@@H](CCSC)NC(=O)C/C=C\[C@@H](C)[C@H](OC)COC(=O)[C@@H](OCc2ccccc2)/C=C\[C@@H]1C` belongs 19.4% [at 11.4 µM]; to `O=C(c1cc(C(F)(F)F)cc(C(F)(F)F)c1)N1CCC[C@@]2(CCN(c3ncccn3)C2)C1`, -1.16%.

As to `CN1CCN(c2ncncc2-c2ccoc2)CC1`, the activity, negative = inhibition is 17.1% [at 2.29 µM]. On the same count and under the same terms, to `FC(F)(F)c1ccccc1-c1ccc2ncnc(NC3CC3)c2c1` belongs -6.68% [at 2.29 µM]; to `Cn1cc(-c2nc3cnc(Oc4ccccc4)nc3n(CCC#N)c2=O)c2ccccc21`, 6%. As for `COc1cccc(CSc2nnc(C(F)(F)F)n2Cc2ccc(F)cc2)c1`, the AC50 is 11.2 µM (active).

Consider `CC(=O)Nc1ccc2c(c1)C(=Nc1ccc(C(=O)O)cc1)c1ccccc1-2`, for which the activity, negative = inhibition is 16.5% [at 11.4 µM].

As for `O=C1C2Sc3[nH]c(=O)sc3C(c3ccccc3)C2C(=O)N1c1ccccc1` (stereo unspecified), the AC50 is 12.6 µM (active).

Regarding `CCN(CC)C(=O)CSc1nnc(-c2ccco2)n1N`, the “activity, negative = inhibition” value was -16.2%. For the compound `Nc1nc2c(nc(Br)n2[C@@H]2O[C@H]3COP(=O)(O)O[C@H]3[C@@H]2O)c(=O)[nH]1`, the “activity, negative = inhibition” value was -3.31%.

Take `COc1ccc(OC)c(NC(=O)c2c3c(nc4ccccc24)CCC3)c1`: the AC50 was 14.1 µM (active). For `CCOC(=O)c1nc(N)sc1C(=O)OCC`, the “activity, negative = inhibition” value is 5.81%. Still for that read-out and setting: next, `COc1ccc(-n2c(C)nn(C)c2=O)cc1`: -0.617%.

As for `CCN(CC)S(=O)(=O)c1ccc(C(=O)Nc2ncn(Cc3ccccc3)n2)cc1`, the AC50 was 11.2 µM (active). Still for that read-out and setting: to `N#Cc1c(SCC(N)=O)nsc1SCc1ccccc1Cl` belongs 11.2 µM (active). For the compound `Cc1c(C(=O)Nc2cccc(C(F)(F)F)c2)oc2ccc(S(=O)(=O)N3CCOCC3)cc12`, the AC50 was 1.41 µM (active). On to `CCCNC(=O)c1cc2c(C(F)(F)F)nn(C)c2s1`, for which the “activity, negative = inhibition” value is -27.8%. In the case of `O=C(c1ccco1)N1CCC2(CCCN(C(c3ccccc3)c3ccccc3)C2)CC1`, the AC50 is 12.6 µM (active).

On to `COC(=O)c1nn(-c2ccc(OC)cc2)c(=O)cc1Oc1cccc(Cl)c1`, for which the “activity, negative = inhibition” value was -7.52%. The same measure, in the same setting: next, `Cc1ccc(OCC(=O)NNC(=O)CCc2ccccc2)cc1`: -12.1%. Same read-out and setting: next, `CCNc1ncc2nc(-c3cc(F)cc(F)c3)c(=O)n(-c3ccc(OC)cc3)c2n1`: 13.1%.

`COc1cccc(Nc2ncc3nc(-c4cccs4)c(=O)n(CCC#N)c3n2)c1`: the AC50 entry was “inactive”. In the case of `O=C(O)/C(=C/c1c(C(=O)O)[nH]c2cc(Cl)cc(Cl)c12)c1ccccc1`, the “activity, negative = inhibition” value is -24.4%. On to `O=C(c1ccc(F)cc1)C1CCN(C(=S)Nc2ccccc2)CC1`, for which the AC50 is 8.91 µM (active).

As to `CC(C)[C@]1(Cl)CC[C@@H]2[C@]3(C)CCC[C@@](C)(C(=O)O)[C@H]3C[C@H](Cl)[C@@]2(Cl)[C@H]1Cl`, the activity, negative = inhibition was -25.3% [at 11.4 µM]. Same read-out and setting: to `S=C1SCN(C2CCCCCCCCCCC2)CN1C1CCCCCCCCCCC1` belongs -14.2% [at 11.4 µM].

Take `O=C(c1cccc(F)c1)N1CCC[C@@]2(CCN(C(c3ccccc3)c3ccccc3)C2)C1`: the “activity, negative = inhibition” value was 8.73%. The same measure, in the same setting: to `O=C(Nc1ccccc1)N1CCC2(CC1)CCN(C(=O)c1cnccn1)CC2` belongs 12.7%. As to `COC(=O)C(Cc1ccc(OC(=O)c2ccc(Cl)cc2)cc1)N1Cc2ccccc2C1=O` (stereo unspecified), the AC50 is 3.16 µM (active). Turning to `COc1ccc(Oc2ncc3nc(CCc4ccccc4)c(=O)n(C)c3n2)cc1`, the AC50 is 10 µM (active). On to `O=c1c2ccccc2ncn1CCCSc1ccccc1`, for which the AC50 was 14.1 µM (active).

In the case of `O=c1c(-c2ccc(F)cc2)nc2cnc(N3CCOCC3)nc2n1C1CC1`, the “activity, negative = inhibition” value was 10.8%. Turning to `CN(C)c1cc2c(Nc3ccc4c(cnn4Cc4ccccc4)c3)ncnc2cn1`, the AC50 is 12.6 µM (active). On to `C/C(=C\c1ccco1)C1C(C#N)=C(N)Oc2n[nH]c(-c3ccccc3)c21` (stereo unspecified), for which the AC50 is 0.0891 µM (active). For the compound `Nc1c(S(=O)(=O)c2ccccc2)c2nc3ccccc3nc2n1Cc1ccco1`, the AC50 is 3.55 µM (active). In the case of `CN(C(=O)COc1cccc(Br)c1)C1CCS(=O)(=O)C1` (stereo unspecified), the “activity, negative = inhibition” value is -30.3%. On the same count and under the same terms, next, `CN1CCc2nc(N)nc(-c3nc(N)nc4c3CN(C)CC4)c2C1`: 5.01% [at 11.4 µM].

As to `COc1cc(/C=C\c2ccc(OC)cc2OC)cc(OC)c1`, the “activity, negative = inhibition” value is -27.9%. As to `O=S(=O)(c1ccc(F)cc1)n1ccc(-c2cnc(-c3ccccc3)s2)n1`, the AC50 is 7.94 µM (active). For the compound `Cc1ccc(NCC(=O)N/N=C\c2ccc([N+](=O)[O-])o2)cc1`, the “activity, negative = inhibition” value is -22.6%. `COc1ccc(NC(=O)c2ccc(-c3ccc(-c4noc(C)n4)cc3C)cc2)cc1OCCN(C)C`: the “activity, negative = inhibition” value was -5.88%. The same measure, in the same setting: to `COc1ccc(CNC(=O)C2CC(c3ccc(OC)cc3)=NO2)cc1` (stereo unspecified) belongs 16.9%. For `CN1C2C=C(N(CCc3c[nH]c4ccccc34)C(=O)c3ccc(Cl)cc3)CC1CC2` (stereo unspecified), the half-maximal activity concentration (AC50) was 1.78 µM (active). In the case of `COC(=O)C/C=C\[C@@H](C)[C@@H]1C=C[C@H](OC(C)=O)[C@H](COC(C)=O)O1`, the activity, negative = inhibition is 14.8% [at 11.4 µM]. Same read-out and setting: to `N#Cc1cccc(-c2cc(NCc3cccs3)ncn2)c1` belongs -9.65% [at 2.29 µM]; to `Nc1n[nH]c2ccccc12`, -15.6% [at 11.4 µM].

Consider `COc1ccc2nc3cc(Cl)ccc3c(Nc3ccc(O)c(CN4CCN(C)CC4)c3)c2c1`, for which the activity, negative = inhibition is -28.4% [at 11.4 µM]. As for `O=C(O)[C@@H](O)[C@@H](O)[C@@H](O[C@H]1O[C@@H](CO)[C@@H](O)[C@@H](O)[C@@H]1O)[C@@H](O)CO`, the activity, negative = inhibition is -14.4% [at 25.6 µM]. Still for that read-out and setting: to `CO[C@@H]1COC(=O)C/C=C\[C@H](C)COC(=O)[C@H](C)NC(=O)C/C=C\[C@H]1C` belongs -7.79% [at 11.4 µM].

For the compound `O=S(=O)(N/N=C/c1ccc2c(c1)OCCO2)c1ccc(Cl)cc1`, the AC50 was 1.41 µM (active). The same measure, in the same setting: to `COc1ccc(NC(=O)N2CC3(CCN(S(C)(=O)=O)CC3)C2)cc1` belongs “inactive”. Take `O=c1nc(N2CCOCC2)ccn1-c1nc(-c2ccccc2)oc1-c1ccccc1`: the AC50 is 4.47 µM (active).

For the compound `O=C(c1ccc(COc2ccc(F)cc2)o1)n1cccn1`, the AC50 was 17.8 µM (active). For `COc1ccccc1-c1nc(NC2CC2)c2ccccc2n1`, the activity, negative = inhibition is 5.77% [at 2.29 µM]. For the compound `Cc1ccc(NC(=O)NNC(=O)Cn2nc(-c3ccccc3)c(-c3ccccc3)c(C#N)c2=O)cc1`, the AC50 was 3.16 µM (active). In the case of `CCOC(=O)c1[nH]c(C(=O)O)c(CCN(CC)CC)c1C`, the “activity, negative = inhibition” value is -0.374%. As for `C=CCn1c(SC(C)C(=O)NCc2ccc3c(c2)OCO3)nc2scc(-c3ccccc3)c2c1=O` (stereo unspecified), the half-maximal activity concentration (AC50) was 2.51 µM (active). With `CCOc1nc(N2CCCCC2)nc(-n2cc(-c3ccccc3)nn2)n1`, the AC50 was 2.24 µM (active). Regarding `Clc1ccc(N2CCCCCC2)nn1`, the “activity, negative = inhibition” value is 4.61%.

For `Cc1ccccc1Cn1cnc2c(cnn2C(C)(C)C)c1=O`, the AC50 is 15.8 µM (active). Take `CNc1ncnc2ccc(-c3ccccc3OC)cc12`: the activity, negative = inhibition was 2.7% [at 2.29 µM]. As for `CCC(C)OC(=O)C1=C(C)NC(=O)CC1c1ccccc1OC` (stereo unspecified), the AC50 was 7.08 µM (active). For the compound `COc1ccc(-n2c(=O)c(-c3ccc(F)cc3)nc3cncnc32)cc1`, the “activity, negative = inhibition” value is 10.2%. Same read-out and setting: next, `C[C@H]1/C=C\CC(=O)OC[C@H](C)C(=O)N2CCC[C@@H]2C(=O)OC1`: 4.32% [at 11.4 µM].

With `COc1cccc(/C=N/NC(=O)c2cc(-c3cccn3C)n[nH]2)c1`, the “activity, negative = inhibition” value was 10.1%.

For `Cn1c(=O)c2[nH]c(CCCCc3nc4c([nH]3)c(=O)n(C)c(=S)n4C)nc2n(C)c1=S`, the activity, negative = inhibition was -2.51% [at 11.4 µM]. As to `O=C(c1cccc(F)c1)N1CCC2(CC1)CN(c1ccc(-c3ccccc3)cc1)C2`, the “activity, negative = inhibition” value is -14%. As to `Cc1cccc(N(CC(=O)N2CCOCC2)S(C)(=O)=O)c1`, the “activity, negative = inhibition” value was -0.418%. On the same count and under the same terms, next, `CS(=O)(=O)c1ccc(/C=N\NC(N)=S)cc1`: -1.25% [at 11.4 µM].

Take `O=S(=O)(Nc1ccc(Cc2ccncc2)cc1)c1ccc(Br)cc1`: the AC50 was 0.0141 µM (active).

Take `N#C/C(=C(/O)CN1CCCCC1)c1nc(-c2ccc(Cl)cc2)cs1`: the “activity, negative = inhibition” value is 0.314%. On the same count and under the same terms, to `O=C1[C@H]2[C@H]3[C@H](O)[C@H](O)C/C(=N/OC[C@@H](O)COCc4ccco4)[C@H]3CC[C@@H]2C(=O)N1Cc1ccc2c(c1)OCO2` belongs 12.6% [at 11.4 µM]. Take `O=S(=O)(NCc1cn2ccsc2n1)c1ccc(Oc2ccccc2)cc1`: the AC50 is 7.08 µM (active). On the same count and under the same terms, next, `CCN(CC)C(=O)C1CCCN(c2ccc([N+](=O)[O-])cc2/C=N/NC(=O)c2ccc([N+](=O)[O-])cc2)C1` (stereo unspecified): 12.6 µM (active); `Cc1cccc(N(C)S(=O)(=O)c2ccc3[nH]c(=O)c(=O)[nH]c3c2)c1`: 4.47 µM (active). As for `COc1ccccc1CNCC(O)(c1ccc(Cl)cc1)c1ccc(Cl)cc1`, the AC50 was 15.8 µM (active).

(Values after PubChem BioAssay AID1851 (National Center for Advancing Translational Sciences (NCATS), 2009).)
